PubChem BioAssay AID559 (PCMD, 2006)
About 100 (0.2%) of roughly 62,000 compounds were called active. This is one part of a sample in which actives are shown more often than they occur. A number with no mark means an inactive call. No stated cut-off is given here; in the data, active means inhibition above about 20%; inactive means the rest.

What follows are compounds tested against DNA-directed RNA polymerase subunit beta (Escherichia coli (strain K12)) (UniProt P0A8V2) (assay: E. coli RNAP inhibitors, biochemical (AID 559;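 further: 0% = enzyme without compound and 100% = no enzyme blank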)). Conditions: fluorescence transcription assay, stronger effect = higher value,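 tested at 10 µM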.
DNA-directed RNA polymerase subunit beta (Escherichia coli (strain K12)), sequence (P0A8V2 whole entry, looked up): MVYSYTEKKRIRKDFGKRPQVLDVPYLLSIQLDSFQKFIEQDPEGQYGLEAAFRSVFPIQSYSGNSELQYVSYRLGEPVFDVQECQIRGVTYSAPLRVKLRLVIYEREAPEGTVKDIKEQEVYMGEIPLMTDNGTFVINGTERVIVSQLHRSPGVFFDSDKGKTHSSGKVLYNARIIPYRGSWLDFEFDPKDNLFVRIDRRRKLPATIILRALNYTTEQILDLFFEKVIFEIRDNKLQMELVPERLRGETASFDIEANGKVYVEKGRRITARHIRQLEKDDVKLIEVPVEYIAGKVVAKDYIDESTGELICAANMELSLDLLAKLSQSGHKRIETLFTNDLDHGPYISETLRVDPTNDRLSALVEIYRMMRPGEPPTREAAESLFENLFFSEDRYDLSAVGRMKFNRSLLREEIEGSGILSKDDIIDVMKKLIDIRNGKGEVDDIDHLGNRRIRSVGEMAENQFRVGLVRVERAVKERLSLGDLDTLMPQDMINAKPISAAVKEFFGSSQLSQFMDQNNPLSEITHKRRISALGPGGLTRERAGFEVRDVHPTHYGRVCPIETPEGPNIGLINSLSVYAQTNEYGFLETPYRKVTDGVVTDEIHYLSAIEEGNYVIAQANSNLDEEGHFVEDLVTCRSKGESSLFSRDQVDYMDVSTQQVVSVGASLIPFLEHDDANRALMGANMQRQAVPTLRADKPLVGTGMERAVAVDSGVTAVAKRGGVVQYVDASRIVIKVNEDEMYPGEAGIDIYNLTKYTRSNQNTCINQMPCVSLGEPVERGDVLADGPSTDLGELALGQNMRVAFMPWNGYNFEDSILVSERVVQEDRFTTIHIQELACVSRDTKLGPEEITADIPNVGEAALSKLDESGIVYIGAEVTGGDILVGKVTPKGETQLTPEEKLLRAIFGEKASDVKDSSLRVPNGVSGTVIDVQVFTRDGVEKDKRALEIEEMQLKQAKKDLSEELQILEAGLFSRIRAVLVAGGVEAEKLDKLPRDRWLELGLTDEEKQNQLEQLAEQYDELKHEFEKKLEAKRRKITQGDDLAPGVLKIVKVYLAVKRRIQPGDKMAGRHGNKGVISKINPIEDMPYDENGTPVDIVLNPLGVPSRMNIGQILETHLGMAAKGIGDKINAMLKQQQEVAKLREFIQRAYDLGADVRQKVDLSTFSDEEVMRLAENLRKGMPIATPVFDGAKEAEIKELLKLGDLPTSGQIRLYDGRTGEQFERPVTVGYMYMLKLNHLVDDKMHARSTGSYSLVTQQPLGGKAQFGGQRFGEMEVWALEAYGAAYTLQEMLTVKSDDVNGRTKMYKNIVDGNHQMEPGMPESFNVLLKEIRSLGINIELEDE

Structure (SMILES)	inhibition
Cc1cc(NC(=O)CSc2nnc(-c3ccc(Cl)s3)o2)no1	2.94%
Fc1ccccc1OCCCCn1cncn1	2.62%
O=C(NCCc1ccccn1)c1ccc(COc2ccccc2)o1	5.1%
CC(C)C(c1nnnn1Cc1ccccc1)N1CCC(C(N)=O)CC1 (stereo unspecified)	9.07%
CCNC(=O)N1CCNC(=O)C1CC(=O)Nc1ccc(C(=O)OCC)cc1 (stereo unspecified)	24.6% (active)
COc1ccc(CNC(=O)c2c(C)cc(=O)oc2C)cc1OC	8.6%
Cn1c2c(c(=O)n(C)c1=O)C1c3ccccc3OCC1C(C)(C)O2 (stereo unspecified)	11.7%
Cc1oc(-c2ccccc2F)nc1CS(=O)(=O)CC(=O)NCCCN(C)C1CCCCC1	4.54%
Cc1ccc(S(=O)(=O)N2CCN(C(=O)CCC(=O)NC3CCCc4ccccc43)CC2)cc1 (stereo unspecified)	8.3%
Cc1ccccc1CN1CCN(CC(=O)NCc2ccccn2)C1=O	-3.92%
CCN(CC)c1ccc(C(=O)OCC(=O)c2ccco2)cc1	4.69%
COc1ccc(N2CCN(C(=O)CSc3ncnc4c3cnn4-c3ccc(OC)cc3)CC2)cc1	3.59%
CCOC(=O)NC(C(F)(F)F)(C(F)(F)F)P(=O)(c1ccccc1)c1ccccc1	12.5%
COc1c(C)cccc1C(=O)Nc1cc(Cl)ccc1N1CCOCC1	5.92%
CC(=O)OCc1cc(=O)n(C)c(=O)n1C	-0.42%
Cc1csc(NC(=O)NC2(C(F)(F)F)Oc3ccccc3O2)n1	30.9% (active)
O=C1c2oc3ccc(Br)cc3c(=O)c2C(c2cccc(F)c2)N1CCO (stereo unspecified)	2.5%
CCc1c(C)c2c(C)[nH]nc2oc1=O	6.94%
CC(C)N(C(=O)Cn1c(SCC(=O)N2CCN(c3ccccc3)CC2)nc2ccccc21)C(C)C	5.85%
O=C(NCc1ccccc1)C1C(=O)N(Cc2ccccc2)C(=O)C1C1(O)CCCC1 (stereo unspecified)	-8.01%
Cc1ccc(Cn2c(NC(=O)c3ccco3)nc3ccccc32)cc1	3.14%
CCOc1ccccc1Nc1nnc(SCc2ccc(C(=O)OC)o2)s1	3.87%
CC1CCN(Cc2nc3c(c(=O)n(C)c(=O)n3C)n2Cc2cccc3ccccc23)CC1	11.8%

Structure (SMILES)	inhibition
Cc1ccc(-c2ccc(=O)n(CC(=O)NCCCN3CCCCC3)n2)cc1	5.27%
Cc1cccc(N2C(=O)SC(N(CC(=O)O)c3cccc(C)c3)C2=O)c1 (stereo unspecified)	6.1%
Cc1ccc(C2CC(c3cccc(Br)c3)n3nc(N)nc3N2)cc1 (stereo unspecified)	8.67%
Cc1cc(C)n(C(=O)c2ccc(S(=O)(=O)N3CCCC3)cc2)n1	-6.35%
Cc1c(NC(=O)Nc2ccccc2Cl)sc(=S)n1C	4.97%
CNC(=O)C1CC(=O)N(Cc2ccc3c(c2)OCO3)C(=Nc2ccc(F)cc2)S1 (stereo unspecified)	-0.38%
Cn1c(=O)cc(OCCCC(=O)N2CCN(Cc3ccc4c(c3)OCO4)CC2)c2ccccc21	14.1%
Cc1ccc(C)c(NS(=O)(=O)c2cc(Br)cnc2N)c1	-0.25%
CCC(=O)Nc1cccc(NC(=O)c2cccnc2)c1	1.22%
O=C(NCC1CCCO1)C(C(=O)c1ccccc1)n1cc(Cl)ccc1=O (stereo unspecified)	-2.02%
Cc1cc(C)nc(NC(=O)Nc2ccccc2C(F)(F)F)n1	3.47%
O=C(CN1C(=O)C2C3C=CC(C3)C2C1=O)NCC1COc2ccccc2O1 (stereo unspecified)	-8.67%
CC(=O)C1C(c2ccc(Cl)cc2)NC(=O)NC1(O)C(F)(F)F (stereo unspecified)	5.59%
CC(C)(C)c1cc(CN2CCN(CCC#N)CC2)cc(C(C)(C)C)c1O	2.69%
CN(C)/C=C1/C(=O)Nc2ccccc21	12.9%
CCOc1ccc(CNC(=O)C2CC(=O)N(C3CCCC3)C2)cc1OC (stereo unspecified)	-2.47%
CCC(C(=O)N1CCOCC1)n1c(C(=O)OC)cc2occc21 (stereo unspecified)	-1.1%
COCCN(C(=O)CCC(=O)Nc1ccccn1)C(C(=O)NCCC(C)C)c1ccc(OC)cc1 (stereo unspecified)	9.79%
Cc1ccccc1-n1c(SCC(=O)NCc2cccs2)nnc1-c1ccncc1	-3.22%
COc1ccccc1C1/C(=C(/O)c2ccc(C)cc2)C(=O)C(=O)N1Cc1ccco1 (stereo unspecified)	10.3%
CC(C)OC(=O)CN1C(=O)c2ccccc2C1=O	8.17%
Cc1cc(C(=O)COC(=O)CCCN2C(=O)c3ccccc3C2=O)c(C)n1C	4.5%
O=C(c1ccc2c(c1)N(Cc1ccc(F)cc1)C(=O)CS2)N1CCOCC1	-0.9%

Structure (SMILES)	inhibition
CCCCCCn1c(SCC(=O)c2ccccc2)nc2c1c(=O)[nH]c(=O)n2C	-4.3%
Cc1cc(C)nc(NC2=NCC(=O)N2c2ccc(Cl)cc2)n1	9.3%
Cn1c(=O)n(C)c(=O)n(CC(=O)N2CCCCC2)c1=O	5.37%
COC(=O)c1ccc(C2CC(=O)Nc3cc(OC)c(OC)cc32)cc1 (stereo unspecified)	3.45%
CCOc1ccc(NC(=O)CC2NCCNC2=O)cc1 (stereo unspecified)	10.3%
C=C(Br)CN1CCN(CC(=C)Br)CC1	5.48%
CCCNS(=O)(=O)c1ccc2c(c1)CCCN2C(C)=O	5.31%
CCCOc1ccccc1-c1nc(SCCC(=O)O)n[nH]1	4.03%
Cn1cccc1C(=O)NC(=O)COC(=O)Cc1coc2ccc3ccccc3c12	4.62%
COc1ccc(-c2nc(CS(=O)CC(=O)NCc3cccnc3)c(C)o2)cc1OC (stereo unspecified)	-0.41%
CC(=O)c1cccc(NC(=O)N2CCCC2C(=O)NCCC(C)C)c1 (stereo unspecified)	6.83%
CCCOc1ccc(C2C(C(=O)c3ccc(C)o3)=C(O)C(=O)N2CCCn2ccnc2)cc1 (stereo unspecified)	5.52%
O=C(O)C1CC=CCC1C(=O)NCCc1ccccc1 (stereo unspecified)	-1.18%
CC1CC(C)CN(CC(=O)Nc2ccc(S(N)(=O)=O)cc2)C1 (stereo unspecified)	4.05%
COCCCNC(=O)c1ccc(CNS(=O)(=O)c2ccc(NC(C)=O)cc2)cc1	-9.1%
O=CN1CCN(C2CC(=O)N(c3ccc4c(c3)OCO4)C2=O)CC1 (stereo unspecified)	-2.9%
CC1CCCN(c2ccc(C(=O)NCCc3ccccc3)cn2)C1 (stereo unspecified)	9.14%
Cc1noc(NS(=O)(=O)c2ccc(NC(=O)C34CCC(CC3)C4)cc2)c1C	3.43%
CCOc1cc(-c2nc3cc(C)ccn3c2NCC2CCCO2)ccc1O (stereo unspecified)	6.06%
COc1cc(C2C3C(=O)N(c4ccccc4)C(=O)C3ON2c2ccccc2)ccc1O (stereo unspecified)	6.83%
C=CCn1c(COc2cccc3cccnc23)nnc1SCC(=O)OC	2.75%
Cc1ccc(NC(=O)CN(C)S(=O)(=O)c2cnc[nH]2)cc1C	6.13%
C[C@H](NC(=O)OC(C)(C)C)c1nnc(SCC(N)=O)o1	-0.35%

Structure (SMILES)	inhibition
CCC(C)(NC(=O)c1ccccn1)C(=O)NC1CCCCC1 (stereo unspecified)	24.2% (active)
COc1cccc(N2CCN(C(=O)C3CCCN(S(=O)(=O)c4cnc[nH]4)C3)CC2)c1 (stereo unspecified)	6.57%
COc1ccc(Br)cc1/C=N/n1c(C)nnc1C	11.2%
CC(=O)c1nc(N2C(=O)C3CC=C(C)CC3C2=O)sc1C (stereo unspecified)	8.57%
O=C(CSc1nc2[nH]ncc2c(=O)n1-c1ccccc1)N1CCCc2ccccc21	-2.19%
NS(=O)(=O)c1cc2c(cc1Cl)NC(C(Cl)Cl)NS2(=O)=O (stereo unspecified)	8.21%
COCCN(CC(=O)Nc1ccccc1C)S(=O)(=O)c1ccc(S(=O)(=O)N2CCCC2)cc1	4.44%
Cc1csc(NC(=O)CN2CCCCCC2)n1	10.6%
CN1CCN(CCCNC(=O)c2cc3c(=O)oc4ccccc4c3s2)CC1	7.32%
O=c1c2ccccc2oc2nc3n(c(=O)c12)CCCS3	4.21%
O=C(O)C1OC(C(=O)O)C2C1C(F)(F)C2(F)F (stereo unspecified)	3.61%
COc1ccc(CN2CN(C(C)C)CSC2=S)cc1	0.75%
Nc1nnnn1/N=C/c1cccs1	0.8%
CCOCCCNS(=O)(=O)Cc1ccccc1	8.39%
c1ccc(CCc2nc(-c3ccncc3)no2)cc1	8.17%
CCC(C)(C(=O)NC1CCCC1)N(C(=O)CNC(C)=O)c1ccc(C)cc1 (stereo unspecified)	2.29%
CC(=O)Nc1ccc(S(=O)(=O)N2CCN(C3CCCCCCC3)CC2)cc1	4.11%
O=C1CSC(=O)N1CCOCCN1C(=O)CSC1=O	8.19%
CCCOc1ccc(NC(=O)C2CCCNC2=O)cc1 (stereo unspecified)	2.77%
COc1cc(OC)cc(-c2nc3nc(C)c(CCC(=O)NCc4ccco4)c(C)n3n2)c1	0.61%
Nc1nonc1-c1nc2ccccc2n1Cc1ccc(F)cc1	1.54%
CC(=O)OCc1cc2cc(C)ccc2[nH]c1=O	8.56%
CC(C)(C)c1ccc(C(=O)CSc2ncn[nH]2)cc1	5.03%

Structure (SMILES)	inhibition
CCOC(=O)N1CCN(C(=O)c2ccc3nc4cc(Cl)ccc4c(=O)n3c2)CC1	-20.1%
CCCS(=O)(=O)Nc1c(C(=O)O)[nH]c2ccccc12	8.57%
O=C(N1CCOCC1)N1CCOCC1	0.65%
O=C(CSc1ncccn1)NCCc1ccccc1	1.73%
CC(c1ccccc1)n1c(NCCCn2ccnc2)nc2c1c(=O)[nH]c(=O)n2C (stereo unspecified)	6.37%
Cc1ccc(O)c(NC(=O)COc2cc(C)ccc2C)c1	4.28%
Cc1ccsc1C(=O)OCC(=O)c1cc2ccccc2o1	8.68%
CCOC(=O)C1C(=O)C=C(c2ccc(OC)cc2)CC1c1ccco1 (stereo unspecified)	0.68%
COc1cccc(C(CC(=O)NCCN2CCOCC2)NS(=O)(=O)c2ccc(C)cc2)c1OC (stereo unspecified)	4.2%
NC(CSC12CC3CC(CC(C3)C1)C2)C(=O)O (stereo unspecified)	4.34%
Cc1noc(C)c1S(=O)(=O)Nc1ccc(C(=O)O)cc1	-2.73%
CCn1c(SCC(=O)Nc2cccc(F)c2)nnc1-c1cc2cc(Br)ccc2o1	9.56%
CC(C)[C@H](NC(=O)Nc1ccc(S(N)(=O)=O)cc1)C(=O)O	3.2%
O=C(Nc1cccc(Cl)c1)OCc1ccccn1	5.59%
COC(=O)c1c(NC(=O)CCN2CCOCC2)sc2c1CCCC2	7.91%
Cc1ccc2c(c1)sc1ncc(NC(=O)c3ccccc3)c(=O)n12	-11.4%
O=C(NC1CCCCC1)n1c(=O)oc2cc(S(=O)(=O)N3CCCCC3)ccc21	5.56%
O=C(Nc1ccccc1N1CCCCC1)c1ccc2nccnc2c1	5.19%
Cc1ccc(S(=O)(=O)N2C3C=CC(C3)C2C(=O)O)cc1 (stereo unspecified)	8.4%
